Assay outcomes (PubChem)
Sampled rows, rich in hits. Any-hit rate of the full collection: about 0.81%.
TRHR enhancer-1 = allosterically enhances the human TRH receptor; P34981; TRHR cells, fluo-8 calcium fluorescence, EC20 TRH enhancement; enhancement, % at 2 µM; 360,000 tested, 0.66% active; AID 493056; in the data active means enhancement above about 30%
Target sequence (P34981 whole entry, looked up): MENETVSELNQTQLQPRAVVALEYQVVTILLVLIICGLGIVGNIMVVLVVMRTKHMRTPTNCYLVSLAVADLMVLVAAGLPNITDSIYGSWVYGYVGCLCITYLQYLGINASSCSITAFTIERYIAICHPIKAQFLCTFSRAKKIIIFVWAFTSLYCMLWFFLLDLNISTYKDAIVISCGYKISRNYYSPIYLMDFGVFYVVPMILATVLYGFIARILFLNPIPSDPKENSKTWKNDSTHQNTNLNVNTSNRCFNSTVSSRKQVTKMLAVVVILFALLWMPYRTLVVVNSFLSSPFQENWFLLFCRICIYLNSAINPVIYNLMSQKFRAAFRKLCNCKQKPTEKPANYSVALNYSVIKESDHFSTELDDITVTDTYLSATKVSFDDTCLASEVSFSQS
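Enhancer read-out: after compound pinning and an initial kinetic agonist-mode read, an EC20 of TRH (10 nM final) was injected and fluo-8 calcium signal (Ex 480/Em 530) followed at 1 s/cycle for 100 cycles in TRHR-expressing cells.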
TRHR agonist-1 = agonists of human TRH receptor. P34981. TRHR cells, calcium flux fluo-8, FDSS agonist mode. activation, % at 2 µM. 360,000 tested, 0.18% active. AID 493084; in the data active means activation above about 30%
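Fluo-8-loaded TRHR cells; 10 s baseline, compound added, kinetic Ca2+ fluorescence read 1/s, agonist mode.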
TSG101-PTAP inh = blocks PTAP/TSG101 interaction to inhibit HIV-1 budding | Potency, µM (highest dose often 115 µM), most hits filed as inhibitors | Q99816 | Fluorescence polarization, FITC-PTAP peptide / Tsg101 binding | 340,000 tested, under 10 active; active means well fitted inhibition curve with a large enough effect in the main read-out, with a control signal flat, not every such curve was filed as active; inconclusive means small, poorly fitted or top-dose-only effect, or effect the other way, or a change in a side signal; inactive means no such curve, though single readings can be large or run the other way
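Tsg101 binding domain (10 uM final) was mixed with compound and a FITC-labeled PTAP peptide (50 nM final) in HEPES pH 7.5 buffer with NaCl, Tween 20, EDTA and TCEP; fluorescence polarization was read after 20 min at r.t.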
TRPML1 inh = inhibitors of human TRPML1 channel; activity change, negative = inhibition, % (test concentration not listed); TRPML1-inducible cells, Ca2+ dye fluorescence, FDSS; active compounds read low; inhibition of EC80 agonist-evoked calcium signal; 390,000 tested, 0.02% active; in the data active means activity change below about -50%; inconclusive means between about -30% and that limit;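 further: stimulus is agonist 54-4 at its EC80 concentration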
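Calcium fluorescence in TRPML1-DL cells induced overnight with Tet: a 110 s read after compound pin addition, then a 110 s antagonist read after challenge with 54-4 at 4 uM final (EC80).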
TRPML1 ag = human mucolipin-1 channel agonism | Q9GZU1 | TRPML1-expressing cells, Ca2+ dye fluorescence, FDSS | activation, % (concentration not given with the values) | 410,000 tested, 0.12% active | AID 624414; in the data active means activation above about 50%; inconclusive means mostly about 30% to 49%
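TRPML1-DL cells, Tet-induced overnight (~16 h, 37 degrees C), loaded 45-90 min at room temperature with Ca8 no-wash calcium dye plus quencher. FDSS fluorescence: 10 s baseline, compound pin-transfer, 110 s agonist read, then EC80 54-4 (4uM final) and 110 s antagonist read.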
TRHR enhancer-2 = confirmation of human TRH receptor allosteric enhancers; shares compounds with TRHR enhancer-1; TRH receptor cell assay, enhancer confirmation qHTS; activity change, negative = inhibition, % at 46.1 µM; 970 tested, under 10 active;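 further: compound effect scored on response to added TRH at EC20 of 10 nM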
TRHR agonist-2 = human TRH receptor agonism confirmation | shares compounds with TRHR enhancer-1 | TRHR-expressing cells, agonist activation read-out | Potency, µM (series often up to 46.1 µM), most hits filed as activators | 970 tested, 8% active; further: nearly all actives have a fitted effect of over 75% in size
Large screens that a line does not name were inactive (follow-up assays come after a bar, where shown). Unless noted, the call rests on the fitted dose curve; in most records, active means well fitted curve in the direction sought with a large enough effect; inconclusive means small, poorly fitted or top-dose-only effect, or another doubt; inactive means no such curve, though single readings can be large; an effect the other way counts as inactive or inconclusive.

Cc1ccc(O)c(C(=O)c2cc(C#N)c(=O)n(Cc3ccccc3)c2)c1	none
Cc1cnc2c(C)cccc2c1/C=C/c1ccc(N(C)C)cc1	none (no result: TRHR enhancer-1, TRHR agonist-1, TSG101-PTAP inh, TRPML1 inh)
CN1CCc2sc(NC(=O)Cc3ccccc3)c(C(=O)Nc3ccc(Cl)cc3)c2C1	none (no result: TSG101-PTAP inh, TRPML1 inh, TRPML1 ag)
CCN1C(=O)c2ccccc2S(=O)(=O)c2ccc(C(=O)NC(C)C)cc21	TRHR enhancer-1 53 | TRHR enhancer-2 inactive | TRHR agonist-2 inactive
CN(C)C1CCC(CC2CCc3ccccc32)CC1 (configuration not stated)	none (no result: TRHR enhancer-1, TRHR agonist-1, TSG101-PTAP inh, TRPML1 inh)
CC(C)(C)OC(=O)Cc1nnc(C(C(=O)OCc2ccccc2)c2ccccc2)s1 (configuration not stated)	none (no result: TSG101-PTAP inh, TRPML1 inh, TRPML1 ag)
CC(C)c1cc(C(=O)N2CCCC(CCC(=O)N3CCN(c4ccccn4)CC3)C2)no1 (configuration not stated)	none
CCSc1ccccc1C(=O)N1CCN(c2ccccc2F)CC1	TRHR enhancer-1 42 | TRHR enhancer-2 inactive | TRHR agonist-2 inactive
CCc1ccc2occ(CC(=O)Nc3ccc(C)c(C)c3)c2c1	TRHR enhancer-1 63.1 (no result: TSG101-PTAP inh) | TRHR enhancer-2 inactive | TRHR agonist-2 inactive
Clc1cccc[n+]1CCc1ccccc1	none (no result: TRHR enhancer-1, TRHR agonist-1, TSG101-PTAP inh, TRPML1 inh)
CCC(c1nnnn1Cc1cccs1)N1CCN(c2nc3ccccc3s2)CC1 (configuration not stated)	none
COc1ccc(N2C(=O)CC(Sc3nc(C)cc(C)c3C#N)C2=O)cc1 (configuration not stated)	TRHR enhancer-1 41.4 | TRHR enhancer-2 inactive | TRHR agonist-2 inactive
COc1cccc(NC(=O)CN(c2ccc(C)cc2)S(=O)(=O)c2c(C)nn(C)c2C)c1	TRHR agonist-1 33 | TRHR enhancer-2 inactive | TRHR agonist-2 inactive
CC(C(=O)Nc1ccc(F)c(F)c1F)N(C)CCOc1ccccc1 (configuration not stated)	TRHR enhancer-1 45.8 | TRHR enhancer-2 inactive | TRHR agonist-2 inactive
CC(=O)c1c(C)[nH]c(C(=O)COC(=O)COc2ccccc2F)c1C	TRHR enhancer-1 51.9 | TRHR enhancer-2 inactive | TRHR agonist-2 inactive
C=C1C=C(C(F)F)n2ncc(C(=O)NCc3ccc(Cl)cc3Cl)c2N1	none (no result: TRHR enhancer-1, TRHR agonist-1, TSG101-PTAP inh, TRPML1 inh)
O=C(O)C1CCCC1	none (no result: TRHR enhancer-1, TRHR agonist-1, TSG101-PTAP inh, TRPML1 inh)
CC(C(=O)c1ccccc1)[n+]1cccc(C(N)=O)c1 (configuration not stated)	TRHR enhancer-1 41 | TRHR enhancer-2 inactive | TRHR agonist-2 inactive
COC(=O)c1ccc(NC(=O)c2ccccc2OCC(=O)Nc2ccc(Br)cc2)cc1	none (no result: TRHR enhancer-1, TRHR agonist-1, TSG101-PTAP inh, TRPML1 inh)
CC(C)(C)CC(C)(C)N=C1Nc2ccc(Cl)cc2NC12C[C@H]1CCC(=O)N3CC[C@@H](C2)[C@@H]13 (some centres not stated)	none (no result: TRHR enhancer-1, TRHR agonist-1, TSG101-PTAP inh, TRPML1 inh)
COc1cc(/C=C(/C#N)C(=O)NC(C)c2ccccc2)cc(OC)c1O (configuration not stated)	TRHR agonist-1 118 | TRHR enhancer-2 inactive | TRHR agonist-2 21µM
CN1CCN(NC(=O)NC2CCCCC2)CC1	TRHR enhancer-1 41 | TRHR enhancer-2 inactive | TRHR agonist-2 inactive
Nc1nc(=S)[nH]c2n[nH]nc12	none (no result: TRHR enhancer-1, TRHR agonist-1, TSG101-PTAP inh, TRPML1 inh)
COc1ccc(COC(=O)C2=C(C)NC(=O)NC2c2ccccc2OC(C)C)cc1 (configuration not stated)	TRHR enhancer-1 48 | TRHR enhancer-2 inactive | TRHR agonist-2 inactive
CCOc1ccc(-c2cc(C(=O)OC)nc3c2c(=O)n(C)c(=O)n3C)cc1	TRHR enhancer-1 43.2 | TRHR enhancer-2 inactive | TRHR agonist-2 inactive
CCOC(=O)c1ccc2c(c1)N(CC(=O)N1CCCCC1)C(=O)C(C)(C)O2	none
COc1cc(/C=C2\SC(=N)N(c3ccc4c(c3)OCO4)C2=O)cc(OC)c1O	TRHR agonist-1 45 | TRHR enhancer-2 inactive | TRHR agonist-2 inconclusive
Cc1ccc(S(=O)(=O)N2CCN(c3nc(-n4ccnn4)nc4ccccc34)CC2)cc1	none (no result: TRHR enhancer-1, TRHR agonist-1, TSG101-PTAP inh, TRPML1 inh)
O=C(NC(=S)Nc1cccc2c(O)cccc12)c1ccccc1[N+](=O)[O-]	TRHR enhancer-1 50.0 | TRHR enhancer-2 inactive | TRHR agonist-2 inactive
COc1ccc(NC2CCCN(C(=O)CSc3ccncc3)C2)cc1 (configuration not stated)	TRHR enhancer-1 82.9, TRPML1 inh inconclusive (no result: TSG101-PTAP inh) | TRHR enhancer-2 inactive | TRHR agonist-2 inactive
